# Laboratory results published in PubChem BioAssay (Tox21).
# Several values for one entry are separate records, joined by “and”; a condition that tells them apart may be missing. Identical values can stand only once. Results filed as inconclusive are left out. A call without a number means that no potency is given here. Some structures have more than one record in an assay (separate samples or runs), and their calls can disagree. Activity calls are given as the source filed them. Unless noted, calls come from the whole dose curve; as a rule, active = well fitted curve in the direction sought with a large enough effect in the repeat runs; inconclusive = weak or mixed curves; inactive = no such curve, though single readings can be large; an effect the other way counts as inactive or inconclusive. Starred links: 1 amine or outer side, 2 acyl side, 3 side chain; linkers in the order of their positions; H or OH if unused. Positions of bridges follow the written chain, without caps; N, C: chain ends. Non-standard residues stand in square brackets, D forms with d. Residues, ends and D or L forms follow the SMILES beside them. Chains are numbered I, II in the order given. Actinocin(9to1) = Cc1c2oc3c(C)ccc(C(=O)[*:1])c3nc-2c(C(=O)[*:2])c(N)c1=O; NMeV = CN[C@H](C(=O)O)C(C)C; Sar = CNCC(=O)O
# What was measured:
# [1] = qHTS assay to identify small molecule agonists of the peroxisome proliferator-activated receptor delta (PPARd) signaling pathway - cell viability counter screen (AID 743211); note: nearly all actives have a fitted effect of over 55% in size; note: potency is the fitted concentration of half-maximal effect
# Summary of the method: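 qHTS cell viability: PPARd-bla HEK293H; 17 h cpd, 37C; CellTiter-Glo, luminescence at 30 min RT.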
# [2] = qHTS assay to identify small molecule antagonists of the peroxisome proliferator-activated receptor delta (PPARd) signaling pathway - cell viability counter screen (AID 743213); note: nearly all actives have a fitted effect of over 50% in size; note: potency is the fitted concentration of half-maximal effect
# Summary of the method: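 Same-well viability: cells pre-incubated 5 h, dosed with compound plus 300 nM L165041, kept 17 h at 37 C, FRET substrate 2 h RT, then CellTiter-Glo 30 min RT and luminescence.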
# [3] = qHTS assay to identify small molecule agonists of the farnesoid-X-receptor (FXR) signaling pathway - cell viability counter screen (AID 743218); note: nearly all actives have a fitted effect of over 45% in size; note: potency is the fitted concentration of half-maximal effect
# Summary of the method: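 FXR-UAS-bla HEK 293T cells exposed to compounds for 16 h at 37C. Cytotoxicity read in the same wells by CellTiter-Glo luminescence after 30 min at room temperature, following the beta-lactamase FRET read.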
# [4] = qHTS assay to identify small molecule antagonists of the farnesoid-X-receptor (FXR) signaling pathway - cell viability counter screen (AID 743221; active = well fitted cell-killing curve with a large enough effect in the repeat runs, not every such curve was filed as active; note: nearly all actives have a fitted effect of over 50% in size; note: potency is the fitted concentration of half-maximal effect)
# Summary of the method: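 After a 5 h settling period, FXR-bla HEK 293T cells receive compound and chenodeoxycholic acid (50 uM final) and incubate 16 h at 37 C; CellTiter-Glo luminescence, read after 30 min at room temperature, reports cell viability.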
# [5] = qHTS assay to identify small molecule agonists of the vitamin D receptor (VDR) signaling pathway - cell viability counter screen (AID 743224); note: nearly all actives have a fitted effect of over 50% in size; note: potency is the fitted concentration of half-maximal effect
# Summary of the method: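 VDR-bla cells, 4 h after plating, exposed to compounds for 16 h at 37C; viability then read in the same wells as CellTiter-Glo luminescence after 30 min at room temperature, following the bla FRET read.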
# [6] = qHTS assay to identify small molecule antagonists of the vitamin D receptor (VDR) signaling pathway - cell viability counter screen (AID 743225); note: nearly all actives have a fitted effect of over 50% in size; note: potency is the fitted concentration of half-maximal effect
# Summary of the method: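 Parallel cytotoxicity test: VDR-UAS-bla HEK 293T, 3 nM (final) 1-alpha,25-dihydroxyvitamin D3 with test compound, 16 h, 37C. Endpoint is CellTiter-Glo luminescence in the same wells.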
# [7] = qHTS assay to identify small molecule agonists of the NFkB signaling pathway - cell viability counter screen (AID 1159515; calls by dose curve; note: nearly all actives have a fitted effect of over 55% in size; note: potency is the fitted concentration of half-maximal effect)
# Summary of the method: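 NFkB-bla ME-180 cells, 2,000/well, plated overnight at 37 C; compound added for 5 hr at 37 C. Viability read in the same wells as the bla reporter, by CellTiter-Glo luminescence after 30 min at room temperature.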
# [8] = qHTS assay to identify small molecule agonists of the endoplasmic reticulum stress response signaling pathway - cell viability counter screen (AID 1159517; calls by dose curve; note: nearly all actives have a fitted effect of over 50% in size; note: potency is the fitted concentration of half-maximal effect)
# Summary of the method: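 CellTiter-Glo was added to wells already read for beta-lactamase FRET, and luminescence was recorded 30 min later. Cells: ESRE-bla HeLa, 1,500 per well, compound exposure 5 hr at 37 C.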
# [9] = qHTS assay to identify small molecule antagonists of the retinoid-related orphan receptor gamma (ROR-gamma) signaling pathway - cell viability counter screen (AID 1159520); note: nearly all actives have a fitted effect of over 50% in size; note: potency is the fitted concentration of half-maximal effect
# Summary of the method: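 Tet-on ROR gamma CHO cells (1,000/well) were plated 4 hr, given compounds in DMSO for 2 hr at 37 C, then induced with 1 uM final doxycycline for 16 hr. Viability was read as ATP by CellTiter-Glo luminescence after 30 min.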
# [10] = target: Nuclear receptor ROR-gamma (Homo sapiens) (UniProt P51449); assay: qHTS assay to identify small molecule antagonists of the retinoid-related orphan receptor gamma (ROR-gamma) signaling pathway (AID 1159521; note: nearly all actives have a fitted effect of over 50% in size; note: potency is the fitted concentration of half-maximal effect)
# Summary of the method: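 Decreased RORE-driven luciferase luminescence indicates antagonism. Tet-on RORγ CHO cells received compound, then 1 uM final doxycycline 2 h later; signal read after 16 h incubation.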
# [11] = qHTS assay to identify small molecule agonists of the AP-1 signaling pathway - cell viability counter screen (AID 1159525; calls by dose curve; note: nearly all actives have a fitted effect of over 55% in size; note: potency is the fitted concentration of half-maximal effect)
# Summary of the method: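 ME-180 AP-1-bla, 2500 cells/well, Opti-MEM + 0.5% dialyzed FBS; overnight 37 °C; cpd 15-pt titration, 5 h 37 °C; CellTiter-Glo 30 min RT; luminescence read; normalised to TOAB and DMSO controls.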
# [12] = qHTS assay to identify small molecule agonists of the AP-1 signaling pathway (AID 1159526; calls by dose curve)
# [13] = target: Bile acid receptor (Homo sapiens) (UniProt Q96RI1); assay: qHTS assay to identify small molecule antagonists of the farnesoid-X-receptor (FXR) signaling pathway (AID 743217; active = well fitted inhibition curve with a large enough effect in the signal ratio in the repeat runs, not every such curve was filed as active; the % refers to the signal ratio; note: potency is the fitted concentration of half-maximal effect)
# Summary of the method: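 FXR-UAS-bla HEK 293T cells (beta-lactamase reporter) given compound plus chenodeoxycholic acid (50 uM final), 16 h at 37C. LiveBLAzer B/G FRET substrate added for 2 h at room temperature; fluorescence read.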
# [14] = target: Bile acid receptor (Homo sapiens) (UniProt Q96RI1); assay: qHTS assay to identify small molecule agonists of the farnesoid-X-receptor (FXR) signaling pathway (AID 743220; active = well fitted activation curve with a large enough effect in the signal ratio in the repeat runs, not every such curve was filed as active; the % refers to the signal ratio)
# Summary of the method: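 Beta-lactamase reporter under UAS control in GeneBLAzer FXR HEK 293T cells (5000/well) measured with LiveBLAzer FRET substrate after 2 h at room temperature. Compound exposure lasted 16 h at 37C.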
# [15] = target: Vitamin D3 receptor (Homo sapiens) (UniProt P11473); assay: qHTS assay to identify small molecule agonists of the vitamin D receptor (VDR) signaling pathway (AID 743222; calls by dose curve; note: potency is the fitted concentration of half-maximal effect)
# Summary of the method: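 VDR-bla cells plated 4 h at 37 C, then exposed to compounds for 16 h at 37 C. Beta-lactamase reporter activity measured by fluorescence after 2 h room-temperature loading with LiveBLAzer B/G FRET substrate.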
# [16] = target: Retinoic acid receptor RXR-alpha (Homo sapiens) (UniProt P19793); assay: qHTS assay to identify small molecule agonists of the RXR signaling pathway (AID 1159527; calls by dose curve; note: nearly all actives have a fitted effect of over 35% in size; note: potency is the fitted concentration of half-maximal effect)
# Summary of the method: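 16 hr incubation of compound-treated RXR-alpha-UAS-bla HEK 293T cells (2% charcoal-stripped FBS, 37 C) preceded a 2 hr room-temperature LiveBLAzer FRET substrate step and blue/green fluorescence measurement.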
# [17] = target: Peroxisome proliferator-activated receptor delta (Homo sapiens) (UniProt Q03181); assay: qHTS assay to identify small molecule agonists of the peroxisome proliferator-activated receptor delta (PPARd) signaling pathway (AID 743212; calls by dose curve)
# Summary of the method: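 A PPARd-bla HEK293H line with beta-lactamase under an Upstream Activator Sequence is treated with compounds at 37 C. Substrate loading for 2 h at room temperature precedes the fluorescence measurement.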
# [18] = target: Peroxisome proliferator-activated receptor delta (Homo sapiens) (UniProt Q03181); assay: qHTS assay to identify small molecule antagonists of the peroxisome proliferator-activated receptor delta (PPARd) signaling pathway (AID 743215; active = well fitted inhibition curve with a large enough effect in the signal ratio in the repeat runs, not every such curve was filed as active; the % refers to the signal ratio;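 note: cells stimulated with agonist L165041 at 300 nM final during compound exposure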; note: potency is the fitted concentration of half-maximal effect)
# Summary of the method: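 PPARd-bla HEK293H cells (UAS-bla reporter) preincubated 5 h, then given compound plus 300 nM final L165041 agonist for 17 h at 37 C. Beta-lactamase activity read by LiveBLAzer B/G FRET substrate fluorescence after 2 h at room temperature.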
# [19] = qHTS assay to identify small molecule agonists of the endoplasmic reticulum stress response signaling pathway (AID 1159516; active = well fitted activation curve with a large enough effect in the signal ratio in the repeat runs, not every such curve was filed as active; the % refers to the signal ratio)
# Summary of the method: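 CellSensor ESRE-bla HeLa cells, 1,500 per well, plated overnight, then exposed to compounds for 5 hr at 37 C. Beta-lactamase reporter read with LiveBLAzer B/G FRET substrate after 2 hr at room temperature, 405 nm excitation, 460 and 530 nm emission.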
# Retinoic acid receptor RXR-alpha (Homo sapiens), sequence (P19793 whole entry, looked up): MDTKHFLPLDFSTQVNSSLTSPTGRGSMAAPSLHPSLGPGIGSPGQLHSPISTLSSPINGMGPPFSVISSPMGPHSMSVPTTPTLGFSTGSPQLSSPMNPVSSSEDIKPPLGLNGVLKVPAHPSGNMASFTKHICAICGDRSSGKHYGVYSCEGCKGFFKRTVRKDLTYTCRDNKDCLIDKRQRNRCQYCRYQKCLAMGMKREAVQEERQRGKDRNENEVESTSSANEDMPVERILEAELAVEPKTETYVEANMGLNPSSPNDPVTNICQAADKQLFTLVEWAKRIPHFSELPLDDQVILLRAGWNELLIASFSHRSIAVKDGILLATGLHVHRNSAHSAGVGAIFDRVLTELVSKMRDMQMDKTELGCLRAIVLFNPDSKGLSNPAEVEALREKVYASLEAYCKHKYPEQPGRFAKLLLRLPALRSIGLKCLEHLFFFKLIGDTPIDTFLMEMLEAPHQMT
# Vitamin D3 receptor (Homo sapiens), sequence (P11473 whole entry, looked up): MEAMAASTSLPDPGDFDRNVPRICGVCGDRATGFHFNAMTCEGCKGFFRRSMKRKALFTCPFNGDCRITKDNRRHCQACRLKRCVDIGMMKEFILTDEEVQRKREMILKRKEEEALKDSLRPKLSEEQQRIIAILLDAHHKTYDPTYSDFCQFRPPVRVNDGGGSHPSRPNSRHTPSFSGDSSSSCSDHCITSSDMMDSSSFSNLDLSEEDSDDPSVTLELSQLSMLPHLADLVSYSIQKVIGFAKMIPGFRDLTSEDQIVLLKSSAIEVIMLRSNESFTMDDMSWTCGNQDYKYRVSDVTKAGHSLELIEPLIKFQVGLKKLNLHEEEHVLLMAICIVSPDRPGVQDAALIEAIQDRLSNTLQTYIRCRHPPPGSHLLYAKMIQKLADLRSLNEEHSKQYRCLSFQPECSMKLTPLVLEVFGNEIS
# Peroxisome proliferator-activated receptor delta (Homo sapiens), sequence (Q03181 whole entry, looked up): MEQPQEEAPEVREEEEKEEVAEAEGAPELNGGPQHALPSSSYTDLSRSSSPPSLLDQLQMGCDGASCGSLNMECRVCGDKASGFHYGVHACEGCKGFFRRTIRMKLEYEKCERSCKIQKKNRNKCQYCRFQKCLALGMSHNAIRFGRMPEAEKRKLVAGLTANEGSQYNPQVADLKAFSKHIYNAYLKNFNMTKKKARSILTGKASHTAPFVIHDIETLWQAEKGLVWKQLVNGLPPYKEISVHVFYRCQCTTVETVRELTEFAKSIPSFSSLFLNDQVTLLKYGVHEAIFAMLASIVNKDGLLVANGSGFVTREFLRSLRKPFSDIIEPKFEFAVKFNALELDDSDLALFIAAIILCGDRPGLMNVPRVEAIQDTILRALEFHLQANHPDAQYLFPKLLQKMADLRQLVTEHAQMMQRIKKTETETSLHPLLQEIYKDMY
# Bile acid receptor (Homo sapiens), sequence (Q96RI1 whole entry, looked up): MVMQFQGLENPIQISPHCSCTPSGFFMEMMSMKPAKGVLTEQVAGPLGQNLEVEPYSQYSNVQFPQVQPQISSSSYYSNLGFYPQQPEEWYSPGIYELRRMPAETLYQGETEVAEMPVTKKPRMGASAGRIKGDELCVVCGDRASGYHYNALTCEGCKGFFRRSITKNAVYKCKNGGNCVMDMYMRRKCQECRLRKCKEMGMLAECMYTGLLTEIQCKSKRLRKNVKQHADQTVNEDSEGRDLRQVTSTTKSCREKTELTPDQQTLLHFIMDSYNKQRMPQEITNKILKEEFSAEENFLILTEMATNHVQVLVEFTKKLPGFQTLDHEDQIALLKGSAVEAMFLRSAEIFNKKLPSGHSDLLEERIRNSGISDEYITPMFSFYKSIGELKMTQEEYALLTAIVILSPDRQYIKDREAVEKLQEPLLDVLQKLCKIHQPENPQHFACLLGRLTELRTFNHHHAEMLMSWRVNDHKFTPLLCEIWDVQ
Compound,Potency [1],Potency [2],Potency [3],Potency [4],Potency [5],Potency [6],Potency [7],Potency [8],Potency [9],Potency [10],Potency [11],Potency [12],Potency [13],Potency [14],Potency [15],Potency [16],Potency [17],Potency [18],outcome [19]
Nc1ccc2cc3ccccc3cc2c1,inactive,inactive,inactive,inactive,inactive,inactive,inactive,inactive,inactive,inactive,inactive,inactive,–,–,–,–,–,–,–
Nc1cc(S(=O)(=O)O)cc2cc(S(=O)(=O)O)cc(O)c12,inactive,inactive,inactive,inactive,inactive,–,inactive,inactive,inactive,–,inactive,inactive,inactive,inactive,24.4 µM (active),inactive and 24.5 µM (active),–,–,–
c1cc(C(c2ccc(OCC3CO3)cc2)C(c2ccc(OCC3CO3)cc2)c2ccc(OCC3CO3)cc2)ccc1OCC1CO1 (centres undefined),inactive,inactive,–,inactive,inactive,inactive,inactive,inactive,inactive,–,inactive,–,–,–,–,–,–,–,–
CC[C@H]1CN2CCc3cc(OC)c(OC)cc3[C@@H]2C[C@@H]1C[C@H]1NCCc2cc(OC)c(OC)cc21,43.8 µM (active),–,27.6 µM (active) and inactive,inactive,19.6 µM (active) and inactive,inactive,inactive,6.94 µM (active) and 4.25 µM (active),–,–,inactive,–,–,–,inactive,–,inactive,438 nM (active),–
CCN(CC)c1ccc2c(C)cc(=O)oc2c1,inactive,inactive,inactive,inactive,inactive,–,inactive,inactive,inactive,inactive,inactive,–,–,–,–,–,–,–,–
BrC1CCC(Br)C(Br)CCC(Br)C(Br)CCC1Br (centres undefined),26.1 µM (active),10.4 µM (active),inactive and 20.8 µM (active),inactive,18.5 µM (active),16.5 µM (active),inactive,inactive,43.1 µM (active),27.2 µM (active) and 58 µM (active),inactive,–,–,inactive,inactive,inactive,inactive,inactive,–
Cc1cc(OCCOCC[N+](C)(C)Cc2ccccc2)ccc1C(C)(C)CC(C)(C)C,21.7 µM (active) and 11.9 µM (active),19.4 µM (active),17.3 µM (active) and 18.8 µM (active),54.6 µM (active) and 29.8 µM (active),17.3 µM (active) and 26.6 µM (active),–,38.7 µM (active) and 26.8 µM (active),19.4 µM (active),68.2 µM (active) and 29.8 µM (active),60.8 µM (active) and 29.8 µM (active),34.5 µM (active) and 26.8 µM (active),–,54.6 µM (active),inactive,–,–,–,–,–
CC(C)(c1ccccc1)c1ccc(Nc2ccc(C(C)(C)c3ccccc3)cc2)cc1,inactive,inactive,inactive,inactive,inactive,inactive,inactive,inactive,inactive,24.3 µM (active) and inactive,inactive,–,–,–,–,–,–,–,–
CCN(CC)C(=S)SSC(=S)N(CC)CC,110 nM (active) and 44.7 nM (active) and 150 nM (active),123 nM (active) and 39.8 nM (active) and 150 nM (active),91.5 nM (active),222 nM (active) and 188 nM (active),110 nM (active) and 39.8 nM (active) and 188 nM (active),inactive,1 µM (active) and inactive,inactive,24.3 µM (active) and 176 nM (active),344 nM (active) and 44.3 nM (active) and 188 nM (active),–,–,–,–,–,–,–,87.1 nM (active),–
CCOc1ccc2c(c1)C(C)=CC(C)(C)N2,inactive,inactive,inactive,inactive,inactive,inactive,inactive,inactive,inactive,inactive,inactive,–,–,–,–,–,inactive,–,–
CCCCCCCCCCCC[N+](C)(C)C,54.9 µM (active) and 49 µM (active),54.9 µM (active) and 15.5 µM (active),inactive,inactive,49 µM (active) and 21.9 µM (active),–,inactive,–,inactive,24.3 µM (active) and 21.7 µM (active),inactive,inactive,inactive,inactive,–,–,–,–,inactive
"Cc1c2oc3c(C)ccc(C(=O)N[C@@H]4C(=O)N[C@H](C(C)C)C(=O)N5CCC[C@H]5C(=O)N(C)CC(=O)N(C)[C@@H](C(C)C)C(=O)O[C@@H]4C)c3nc-2c(C(=O)N[C@@H]2C(=O)N[C@H](C(C)C)C(=O)N3CCC[C@H]3C(=O)N(C)CC(=O)N(C)[C@@H](C(C)C)C(=O)O[C@@H]2C)c(N)c1=O (I: T[dV]P[Sar][NMeV] / II: T[dV]P[Sar][NMeV]; ester I:1-I:C, II:1-II:C; linker I:N-II:N via Actinocin(9to1))",26.8 µM (active) and inactive,–,–,inactive,26.8 µM (active) and inactive,inactive,inactive,26.8 nM (active) and 107 nM (active),59.4 nM (active) and 59.6 nM (active),29.8 nM (active) and 188 nM (active),inactive,–,–,–,inactive,–,inactive,1.7 nM (active) and 11.9 nM (active),–
CCCCCCCCCCCCCC[P+](CCCC)(CCCC)CCCC,6.88 µM (active) and 8.71 µM (active),7.72 µM (active) and 11 µM (active),19.4 µM (active) and 24.5 µM (active),21.8 µM (active) and 21.9 µM (active),6.88 µM (active) and 7.76 µM (active),6.88 µM (active) and 7.76 µM (active),34.5 µM (active) and 21.9 µM (active),13.7 µM (active) and 15.5 µM (active),13.6 µM (active) and 10.9 µM (active),3.05 µM (active) and 4.86 µM (active),17.3 µM (active) and 21.9 µM (active),–,–,–,–,–,–,–,–
